Laboratory results reported in PubChem BioAssay AID1159580 (chemical genetic matrix, 2015).
In all, about 5,500 compounds went through this assay and about 2,000 (36%) were called active. Roughly 18% stayed inconclusive and do not appear here. No stated cut-off is given here; in the data, active means normalized growth mostly below about 0.91 (no sharp cut-off); inconclusive means no clear call, values can overlap the other calls; inactive means mostly above about 0.92. The list shows a part of the results.

Assay: chemical genetic growth profiling, strain panel (AID 1159580);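 further: tested at 20 µM; growth read once vehicle control cultures reached saturation at 30 °C; 1 = growth at the plate median or of vehicle wells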
Conditions: S. cerevisiae deletion strains, growth OD

Measured: normalized growth

CCN(CC)CCNC(=O)c1ccc(NC(C)=O)cc1
inactive: locus YAL040C, strain CLN3, stronger effect = lower value 0.985 | locus YDR150W, strain NUM1, stronger effect = lower value 0.975 | locus YER002W, strain NOP16, stronger effect = lower value 0.969 | locus YGR078C, strain PAC10, stronger effect = lower value 0.985 | locus YGR229C, strain SMI1, stronger effect = lower value 1.01 | locus YHR030C, strain SLT2, stronger effect = lower value 0.999 | locus YHR079C, strain IRE1, stronger effect = lower value 1.03 | locus YJL095W, strain BCK1, stronger effect = lower value 1.02 | locus YJR066W, strain TOR1, stronger effect = lower value 0.971 | locus YLR113W, strain HOG1, stronger effect = lower value 1.03 | locus YMR307W, strain GAS1, stronger effect = lower value 1.01 | locus YNL175C, strain NOP13, stronger effect = lower value 0.983 | locus YNL183C, strain NPR1, stronger effect = lower value 0.959 | locus YNL197C, strain WHI3, stronger effect = lower value 0.984 | locus YNL224C, strain SQS1, stronger effect = lower value 1.01 | locus YOR083W, strain WHI5 (second series), stronger effect = lower value 0.979 | locus YOR231W, strain MKK1, stronger effect = lower value 1.04 | locus YPL256C, strain CLN2, stronger effect = lower value 1.08
